Experimental data published in article PMC13494018.
Unmarked numbers belong to inactive results. How the calls were made is not given here.

Target: VTCN1, Q7Z7D3
Sequence (Q7Z7D3 whole entry): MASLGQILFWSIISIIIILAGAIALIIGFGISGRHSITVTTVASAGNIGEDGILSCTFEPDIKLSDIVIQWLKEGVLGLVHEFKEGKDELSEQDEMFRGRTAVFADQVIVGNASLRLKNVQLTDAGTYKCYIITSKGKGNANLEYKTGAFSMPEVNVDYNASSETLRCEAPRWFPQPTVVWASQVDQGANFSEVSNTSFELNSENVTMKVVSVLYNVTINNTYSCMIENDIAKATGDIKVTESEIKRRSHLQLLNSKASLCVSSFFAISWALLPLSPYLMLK

B1: design_605_6ebdab39-eaab-4492-afcb-164e20c3b25e_494_dldesign_0_cycle1_af2pred (protein)
chain: AEALEKGKAASAALDANIATGFATAEKTGDKAAAGAAAVAATAEAGAAIGPEAAEKGRRVMTSIFDGYVKA
  binding in a display sort: not found

B2: design_605_6ebdab39-eaab-4492-afcb-164e20c3b25e_593_dldesign_0_cycle1_af2pred (protein)
chain: EVEAKASEVAARARQVIAEAEYLERRAKKEGDKEKEKKAKEAKELAEKALELIKKGGLEGVEKAEKLVEEAEKLLEE
  binding in a display sort: not found

B3: design_605_6ebdab39-eaab-4492-afcb-164e20c3b25e_501_dldesign_0_cycle1_af2pred (protein)
chain: AAAEEAAKKALKELKEEAKKLVEEAKKSNAEEAKKKRKEVVELGKEYAEKAAASPEVQKEIAKVVHEAQEELAEAAFEHSRKEKE
  binding in a display sort: not found

B4: design_605_6ebdab39-eaab-4492-afcb-164e20c3b25e_437_dldesign_0_cycle1_af2pred (protein)
chain: MKEEAEEAKKRAEAIKKAAKEDPDKAAALIAKGFASPLAAAVKAAPPETRAEAAAQAAKVATRILENEARSYERTAN
  binding in a display sort: not found

B5: design_605_6ebdab39-eaab-4492-afcb-164e20c3b25e_565_dldesign_0_cycle1_af2pred (protein)
chain: AVEKTIAELLKAASAAIIELFDDPEKGRAKLAEVLAKAEAAAKAASPKDAAKIQAALDEMKKRGEAAIKRVEEDEKIAK
  binding in a display sort: not found

B6: design_605_6ebdab39-eaab-4492-afcb-164e20c3b25e_758_dldesign_0_cycle1_af2pred (protein)
chain: SEYFKEAVDVASKIVRAYHALAAVFPETAAQLEADGDAKVDKVMAAAELAEKDPEKGKAELEKQKAEAEKIKAEADKAAAAAR
  binding in a display sort: not found

B7: design_605_6ebdab39-eaab-4492-afcb-164e20c3b25e_729_dldesign_0_cycle1_af2pred (protein)
chain: SSSKETSEFNRELQKRARAAGEELEKKSKNPEAGKEAKKLLSNGLMESFDKSSKEEAKAALDKAIAEAKKHVEEAS
  binding in a display sort: not found

B8: design_605_6ebdab39-eaab-4492-afcb-164e20c3b25e_661_dldesign_0_cycle1_af2pred (protein)
chain: MEEFEKLVKEAEKLIKKALESKDKEERKKLVEEAKEVLKKAQKLGKELAAKSTPEEAKEIVEKMHELHEKLAEAKQKAS
  binding in a display sort: not found

B9: design_605_6ebdab39-eaab-4492-afcb-164e20c3b25e_737_dldesign_0_cycle1_af2pred (protein)
chain: MEELKEQIKEIKEKAEEILKNKETASLGILAESNAEDAEKLLKAGEADPSTKEKNVAEAKKFLKAAKEYAEKGLELMKKLK
  binding in a display sort: not found

B10: design_605_6ebdab39-eaab-4492-afcb-164e20c3b25e_689_dldesign_0_cycle1_af2pred (protein)
chain: GAAQEEADKALEKAGKILKEAEKLAKEAAKIGTEEEAKELEELIKKAKELLEKGKASTPEEKKKLAVEAAEYAHEARALAKHILASK
  binding in a display sort: not found

B11: design_605_6ebdab39-eaab-4492-afcb-164e20c3b25e_707_dldesign_0_cycle1_af2pred (protein)
chain: MKKQAIELAEEAKELMEKEGATPEAVALASSALRTAGFPRELAEEVREAYKKDKEEGEKKLKEAVKLVLERAKKK
  binding in a display sort: not found

B12: design_605_6ebdab39-eaab-4492-afcb-164e20c3b25e_648_dldesign_0_cycle1_af2pred (protein)
chain: AEAEELKKKASQYLMEAFDTGSEEELKKAIEYAEKAAEAASEEEGKKILEEKEKMKKGFERFLKAYKEAQKKAEE
  binding in a display sort: not found

B13: design_605_6ebdab39-eaab-4492-afcb-164e20c3b25e_445_dldesign_0_cycle1_af2pred (protein)
chain: AKEKALIDLQIAEQMAEAAKEGYAGTAAAKRAAKAAKRAIKLDPSLAEEAVKIMKELAKAAAKQDPEAGKVAAKELKEVEKEAKKVKE
  binding in a display sort: not found

B14: design_605_6ebdab39-eaab-4492-afcb-164e20c3b25e_250_dldesign_0_cycle1_af2pred (protein)
chain: AAAAAAARLAAGLAAAAKFVEEATKKAREIAAKKTPEESAKAKAEVEEYEAMARDALAMGNAAGARSIARLALEKVS
  binding in a display sort: not found

B15: design_605_6ebdab39-eaab-4492-afcb-164e20c3b25e_390_dldesign_0_cycle1_af2pred (protein)
chain: KEEKVEEVKKKMEESSLAEAVFIGIEAVMEFTKDAPEYMRKIVKAGRKGGEEGDEEKAKKEMAEIVKKAAE
  binding in a display sort: not found

B16: design_605_6ebdab39-eaab-4492-afcb-164e20c3b25e_558_dldesign_0_cycle1_af2pred (protein)
chain: EEEKKLVELLHEAQELAAEAEFYSKKDKEKSKEYIEKATKKIEEAAKLAGFEPIKAKNVEDLKEVLKEAIKKASERIKERKA
  binding in a display sort: not found

B17: design_605_6ebdab39-eaab-4492-afcb-164e20c3b25e_258_dldesign_0_cycle1_af2pred (protein)
chain: KAKELSKIVHEGFQAAKELELLAKKDPRMKPAAEEAEKLRKKAVEAAKAGDYEKAAEYAKKLKELAEKALKEYE
  binding in a display sort: not found

B18: design_605_6ebdab39-eaab-4492-afcb-164e20c3b25e_178_dldesign_0_cycle1_af2pred (protein)
chain: MSEEIKKKAEEIVEEALKKAEAAPTVEEAQAILDEALDKAVSLGKTIEEKKYAADLVSKARKKLREVWKAR
  binding in a display sort: not found

B19: design_605_6ebdab39-eaab-4492-afcb-164e20c3b25e_165_dldesign_0_cycle1_af2pred (protein)
chain: AAAAEAAAKEAAAKLAIAEARALIRAGRANPKFGVELALEGAKIAREAAKKNPAMKEELEKTAKEAEKEAKKLA
  binding in a display sort: not found
